A selection: hits, their analogues and other compounds. The true share with any hit is near 19%.
HepG2 viability = qHTS for Inhibitors of TGF-b: Cytotox Counterscreen; HepG2 CAGA-GFP viability, ATP luminescence, 18 h; Potency, µM (top dose mostly 46.1 µM), inactives show at the highest dose activity change, negative = cytotoxicity, actives largely listed as cytotoxic; actives 0.76% (n = 410,000); further: potency means the concentration at half of the fitted maximal effect
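HepG2 CAGA-GFP cells (1000/well, DMEM with 1% FBS) received compound, then TGF-beta at 500 pg/mL final, and were incubated 18 hours at 37 degrees C. Viability was read by CellTiter-Glo luminescence. Media-only wells were set as complete cell-killing and DMSO as no toxicity.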
ASM inhibitor = Inhibitors of Secretory Acid Sphingomyelinase (S-ASM): qHTS; Sphingomyelin phosphodiesterase (Homo sapiens), P17405; placental ASM, HMU-PC fluorogenic substrate, 60 min; Potency, µM (titrated, usually from 57.5 µM), without a hit: top-dose activity change, negative = inhibition, hits mostly inhibitors; actives 0.006% (n = 340,000); further: potency means the concentration at half of the fitted maximal effect
Target sequence (P17405 47-631 limits assumed): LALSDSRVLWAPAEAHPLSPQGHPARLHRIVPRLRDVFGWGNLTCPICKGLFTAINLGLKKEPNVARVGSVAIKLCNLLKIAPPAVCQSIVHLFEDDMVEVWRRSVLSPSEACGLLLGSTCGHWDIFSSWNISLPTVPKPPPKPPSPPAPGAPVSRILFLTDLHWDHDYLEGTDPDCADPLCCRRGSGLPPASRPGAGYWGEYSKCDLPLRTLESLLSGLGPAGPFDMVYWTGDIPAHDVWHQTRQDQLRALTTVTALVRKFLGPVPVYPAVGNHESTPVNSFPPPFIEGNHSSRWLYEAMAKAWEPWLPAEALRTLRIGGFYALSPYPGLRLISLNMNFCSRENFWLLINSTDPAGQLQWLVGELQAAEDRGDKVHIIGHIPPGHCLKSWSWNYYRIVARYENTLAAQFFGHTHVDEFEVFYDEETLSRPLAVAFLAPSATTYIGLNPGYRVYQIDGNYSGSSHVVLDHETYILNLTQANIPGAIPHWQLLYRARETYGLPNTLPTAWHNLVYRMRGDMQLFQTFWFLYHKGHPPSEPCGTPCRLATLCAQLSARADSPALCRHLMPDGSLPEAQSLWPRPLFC
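Steps: dispense placental human ASM, pin compound, wait 10 min at room temperature, add HMU-PC0 substrate at 9 uM final, incubate 60 min at 37 °C, add stop solution raising pH to 10, read fluorescence.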
TDP1 cell noCPT = qHTS for Inhibitors of human tyrosyl-DNA phosphodiesterase 1 (TDP1): qHTS in cells in absence of CPT. DT40 Tdp1-/- hTDP1 cells, no CPT, ATP luminescence, 48 h. actives 15% (n = 420,000). Potency, µM (series often up to 46.2 µM), without a hit: at the top dose activity change, negative = growth inhibition, usual class: inhibitors; further: potency means the concentration at half of the fitted maximal effect; on the % scale 0 is the no-effect control and ±100 the full control effect; nearly all actives have a fitted effect of over 55% in size
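Growth kinetics read by CellTiter-Glo luminescence after ≥48 hr at 37 °C. Cells: DT40 Tdp1-/- stably carrying human TDP1, 400 per well, compound exposure in the absence of CPT (DMSO vehicle).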
IL1B secr inh = qHTS for Inhibitors of Inflammasome Signaling: IL-1-beta AlphaLISA Primary Screen; actives 4.7% (n = 360,000); activity change, % at 57.5 µM; THP-1 LPS/ATP IL-1B secretion, AlphaLISA, 16 h; active compounds read low; in the data active means activity change below about -50%; inconclusive means mostly about -30% to -49%; further: on the % scale 0 is the no-effect control and ±100 the full control effect
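THP-1 cells pretreated 1 hr with compounds (up to 57.5 uM final), then stimulated with LPS (250 ng/mL final) plus ATP (1.25 mM final); secreted IL-1B measured by AlphaLISA after 16 hr, decreased signal indicating inhibition.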
TGFb SMAD3 inh = qHTS for Inhibitors of TGF-b. HepG2 CAGA-GFP TGF-b/SMAD3 reporter, GFP fluorescence, 18 h; TGF-beta stimulated, 500 pg/mL final. Potency, µM (doses to about 46.1 µM), without a hit: at the top dose activity, negative = inhibition, hits mostly inhibitors. actives 1.2% (n = 410,000). AID 588855, 2011; further: potency means the concentration at half of the fitted maximal effect; on the % scale 0 is the no-effect control and ±100 the full control effect; nearly all actives have a fitted effect of over 65% in size
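Using HEPG2 CAGA-GFP reporter cells at 1000 cells/well, we pinned test compounds, stimulated with recombinant TGF-beta (500 pg/mL final) and measured total well GFP after 18 h.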
TDP1 cell CPT = qHTS for Inhibitors of human tyrosyl-DNA phosphodiesterase 1 (TDP1): qHTS in cells in presence of CPT | chicken DT40 Tdp1-/-;hTDP1 cells + 20 nM CPT, ATP luminescence, 48 h | Potency, µM (doses to about 46.2 µM), inactives show at the highest dose activity change, negative = growth inhibition, most hits filed as inhibitors | actives 12% (n = 420,000); further: potency means the concentration at half of the fitted maximal effect; on the % scale 0 is the no-effect control and ±100 the full control effect; nearly all actives have a fitted effect of over 55% in size
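Chicken DT40 Tdp1-/- cells complemented with human TDP1, 400 cells/well, exposed to compounds plus 20 nM camptothecin for at least 48 h at 37 C; viability read as ATP content by CellTiter-Glo luminescence.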
An asterisk follows results filed as active; ? = inconclusive; . = no result shown; [ ] = remark or other dose. Unless noted, the call rests on the fitted dose curve; in most records, active means well fitted curve in the direction sought with a large enough effect; inconclusive means small, poorly fitted or top-dose-only effect, or another doubt; inactive means no such curve, though single readings can be large; an effect the other way counts as inactive or inconclusive.

SMILES	HepG2 viability	ASM inhibitor	TDP1 cell noCPT	IL1B secr inh	TGFb SMAD3 inh	TDP1 cell CPT
OC(CNCCC(c1ccccc1)c1ccccc1)COc1ccccc1 (stereo not given)	-109%	-6%	13µM*	-105*	?	13µM*
COc1ccc(CNCC(O)(c2ccc(Cl)cc2)c2ccc(Cl)cc2)cc1	10µM*	-18%	18µM*	-16	0%	15µM*
COc1ccc(-c2cc(C)no2)cc1S(=O)(=O)Nc1c(C)cc(C)cc1C	-22%	.	21µM*	.	0%	?
COCCCNC(=O)C[C@@H]1C[C@@]2(C(=O)OC)CCCCC=C2N(Cc2ccc(Cl)cc2Cl)C1=O	.	.	16µM*	-5	.	?
C#CCOCCOCCOCCNc1nc(N2CCN(C(=O)Cn3cc(CC(C)O)nn3)CC2)nc(N2CCN(C(=O)[C@H](C)n3cc(CCC(=O)O)nn3)CC2)n1 (stereo not given in full)	4%	2%	22%	1	30%	5%
O=C(c1cc(C(F)(F)F)cc(C(F)(F)F)c1)N1CCC[C@@]2(CCN(Cc3nccs3)C2)C1	.	.	-29%	.	.	14%
CCOC(=O)c1c(C)oc2c1cc(NS(=O)(=O)c1ccc(C)cc1)c1ccccc12	-15%	.	21µM*	.	0%	?
COc1ccc(C(C)(O)c2nc(-c3ccc(OC)c(OC)c3)cs2)cc1 (stereo not given)	0%	.	?	-21	0%	23µM*
CC(Oc1ccc(Br)cc1)C(=O)N(Cc1ccccc1)c1c(N)n(Cc2ccccc2)c(=O)[nH]c1=O (stereo not given)	-25%	.	21µM*	?	-16%	23µM*
CCOC(=O)[C@]12CCCC=C1N(CCC1=CCCCC1)C(=O)[C@H](CC(=O)N1CCN(C(=O)C3CC3)CC1)C2	.	.	?	-21	.	?
CC(C)CN(C(=O)COC(=O)CCCc1c[nH]c2ccccc12)c1c(N)n(Cc2ccccc2)c(=O)[nH]c1=O	-5%	3%	-3%	-21	-2%	-18%
CS(=O)(=O)c1ccc(C(=O)CN2C(=O)NC3(CCCc4ccccc43)C2=O)cc1 (stereo not given)	-3%	-2%	4%	18	4%	-17%
CCOC(=O)/C(=N\Nc1ccccc1Cl)N1CCN(c2ccccc2OC)CC1	-36%	-2%	?	-8	-1%	?
COc1ccc(NC(=O)Nc2cccc3c2O[C@H](CN(C)S(=O)(=O)c2ccccc2)[C@@H](C)CN([C@H](C)CO)C3=O)cc1	-2%	-13%	?	-17	?	18µM*
CC(C)c1ccc(OC(=O)c2ccc3c(=O)n4c(nc3c2)CCC4)cc1	-2%	-8%	?	-2	7%	?
CCN(Cc1ccccc1)C(=O)CCc1nc(-c2ccc(C)cc2)no1	15%	-9%	23µM*	0	17%	29µM*
CCN(C)c1ccc(/C=C/c2ccnc3ccccc23)cc1	-14%	.	11µM*	.	82%	11µM*
COc1ccc(-n2c(/C=C3\C(=O)N(C)c4ccccc43)nc3ccccc3c2=O)cc1	-32%	-5%	?	.	-25%	-1%
O=C(Nc1ccc(Cl)cc1Cl)[C@@H]1CC=C[C@@H]2CCN(C3CC3)C(=O)[C@@H]21	9%	.	?	.	?	?
CCOC(=O)N/N=C\c1ccc([N+](=O)[O-])s1	-49%	-3%	23µM*	-1	22µM*	16µM*
CC[C@@H]1C=C(C(=O)O)[C@H](c2cccc(C)c2)N1S(=O)(=O)c1ccc(C)cc1	-2%	-4%	16%	32	-14%	-2%
O=C(NC1=C(Nc2ccc(F)cc2)C(=O)c2ccccc2C1=O)c1ccc(Cl)cc1	11µM*	-24%	?	30	11µM*	21µM*
COc1ccccc1NC(=O)Cn1c(=O)n(-c2cccc(C(C)=O)c2)c(=O)c2c3c(sc21)CN(C(C)=O)CC3	0%	.	3%	.	-29%	3%
CCCN(CCC)c1nc2ccccc2nc1C(C#N)C(=O)OCCOC (stereo not given)	-1%	72%	23µM*	-62*	22%	?
CNc1nnc(Sc2ncccc2[N+](=O)[O-])s1	13%	2%	16µM*	.	-5%	8.2µM*
SMILES	HepG2 viability	ASM inhibitor	TDP1 cell noCPT	IL1B secr inh	TGFb SMAD3 inh	TDP1 cell CPT
Cc1ccccc1-c1cc(NCc2ccccc2)ncn1	.	.	21µM*	.	.	15µM*
O=C(Nc1ccc2c(c1)CCCN2C(=O)c1ccccc1)c1ccccc1	-45%	-2%	15µM*	-30	3%	?
O=C1c2ccccc2CCC1C(O)c1ccccn1 (stereo not given)	-15%	3%	-19%	-6	2%	-3%
CCn1c2ccccc2c2cc(NC(=O)CN3CCCC3)ccc21	-40%	0%	-22%	-69*	1%	-14%
CSc1ccccc1NC(=O)CN1C(=O)C2CC=CCC2C1=O (stereo not given)	-10%	2%	-22%	2	14%	10%
CCOCCCNC(=O)CN1C(=O)/C(=C\c2ccc(C)cc2)Sc2ccccc21	4%	-1%	?	2	11%	21µM*
CCOc1ccccc1Nc1ncnc2ccccc12	-37%	0%	?	38	-6%	?
COc1cccc(-c2cc(C(=O)Nc3cc(OC)c(OC)c(OC)c3)no2)c1	-21%	-19%	9.2µM*	-26	2%	12µM*
Cc1ccc(CNc2ncnc3sc(C(=O)N4CCCCC4c4cccnc4)c(C)c23)o1 (stereo not given)	.	.	?	.	.	-9%[9.04 µM]
O=c1c2sccc2n(Cc2cc(=O)n3cc(Cl)ccc3n2)c(=O)n1-c1ccccc1	0%	.	-12%	.	4%	1%
Cc1cc(C)cc(NC(=S)N=Nc2c(O)n(C)c3ccc(S(=O)(=O)N4CCOCC4)cc23)c1	-18%	-13%	4.6µM*	-4	?	1.2µM*
O=C(CSc1nc2ccccc2c(=O)n1-c1ccccc1F)Nc1ccc2c(c1)CCC2	-27%	-2%	?	7	-24%	?
CCNc1ncc2nc(C)c(=O)n(-c3ccc(OC)cc3)c2n1	.	.	2.1µM*	.	.	?
Cc1cccc(CNC(=O)c2cnn(-c3nccc(-c4cccs4)n3)c2C2CC2)n1	.	.	-17%	.	.	5%

Screens from PubChem.
